The values below come from PubChem BioAssay (NCI).

About 83,000 compounds went through this panel and 20% of them were active in at least one assay; those are over-represented in the sample as a whole.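 The test compound was applied at a single concentration to cells in 96-well plates for 48 hours, and percent growth was recorded.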 Values without a mark were called inactive. Activity calls are given as the source filed them. How the source made its calls: active means growth percent below 10; inactive means the rest.

What all share (test): NCI-60 one-dose screen, 48 h (100 = growth as untreated, 0 = no growth, -100 = all killed)
One assay has as its system NCI-H23 lung. The note with it: 10 µM unless noted.
Another assay concerns NCI-H226 lung. The conditions noted are these: 10 µM unless noted.
A further assay has as its system NCI-H322M lung. The note with it: 10 µM unless noted.
The subject of a further assay is HOP-62 NSCLC. The conditions noted are these: 10 µM unless noted.
The next assay has as its system NCI-H460 lung. The note with it: 10 µM unless noted.
The test system of a further assay is HOP-92 NSCLC. The note with it: 10 µM unless noted.
For another assay, the system named is NCI-H522 lung. The note with it: 10 µM unless noted.
A further assay has as its system A549/ATCC NSCLC. The conditions noted are these: 10 µM unless noted.
In the next assay the test system is 786-0 renal. The conditions noted are these: 10 µM unless noted.
The test system of the next assay is COLO 205 colon. The note with it: 10 µM unless noted.
A further assay deals with DU-145 prostate. The note with it: 10 µM unless noted.
The subject of another assay is K-562 leukemia. The note with it: 10 µM unless noted.
The test system of another assay is MALME-3M melanoma. The note with it: 10 µM unless noted.
The next assay concerns MDA-MB-231 breast. The conditions noted are these: 10 µM unless noted.
The next assay deals with SF-268 CNS. The note with it: 10 µM unless noted.
The test system of another assay is SF-295 CNS. The note with it: 10 µM unless noted.
Another assay relates to SF-539 CNS. The note with it: 10 µM unless noted.
The next assay relates to UACC-257 melanoma. The conditions noted are these: 10 µM.
For a further assay, the system named is M14 melanoma. The note with it: 10 µM unless noted.
The test system of the next assay is RXF 393 renal. The conditions noted are these: 10 µM unless noted.

`COc1ccc2oc3c4[nH]c5ccccc5c4c4c(c3c2c1)C(=O)N(O)C4=O`: the growth in the assay on NCI-H23 lung was 91.8%; with NCI-H226 lung, 93.8%; in the assay on NCI-H322M lung, 108%; in the assay on HOP-62 NSCLC, 102%; in the assay with NCI-H460 lung, 99.5%; in the assay on HOP-92 NSCLC it was 81%. Further, the growth with NCI-H522 lung was 99.3%; in the assay with A549/ATCC NSCLC it was 108%; in the assay with 786-0 renal, 101%; with COLO 205 colon, 111%; in the assay on DU-145 prostate it was 101%; in the assay on K-562 leukemia it was 98.3%. Also, the growth with MALME-3M melanoma is 105%; in the assay with MDA-MB-231 breast, 95.7%; in the assay with SF-268 CNS, 100%; in the assay on SF-295 CNS, 106%; in the assay with SF-539 CNS, 98%; in the assay on UACC-257 melanoma it was 106%.

As to `O=C1c2c(c3c4cc(O)ccc4oc3c3[nH]c4ccccc4c23)C(=O)N1O`, the growth with NCI-H23 lung is 2.57% (active); in the assay on NCI-H226 lung, 63.6%; in the assay with NCI-H322M lung it was 2.25% (active); in the assay on HOP-62 NSCLC, -25.6% (active); in the assay on NCI-H460 lung, -6.86% (active); in the assay with HOP-92 NSCLC, -8.01% (active). Further, the growth is -5.7% (active) in the assay with NCI-H522 lung; 43.5% with A549/ATCC NSCLC; 2.62% (active) with 786-0 renal; 61.5% with COLO 205 colon; 11.3% in the assay with DU-145 prostate; 14.4% with K-562 leukemia. In addition, the growth was 9.51% (active) with MALME-3M melanoma; 26% in the assay on MDA-MB-231 breast; 17.4% in the assay on SF-268 CNS; 10.2% with SF-295 CNS; -15% (active) with SF-539 CNS; 22.1% in the assay with UACC-257 melanoma. In addition, in the assay on M14 melanoma, the growth was -4.66% (active).

Take `CC1(C)CC[C@]2(C(=O)N3CCCNCC3)CC[C@]3(C)C(=CC[C@@H]4[C@@]5(C)CCC(=O)C(C)(C)[C@@H]5CC[C@]43C)[C@H]2C1`: the growth was 101% in the assay with NCI-H23 lung; 103% with NCI-H226 lung; 101% with NCI-H322M lung; 109% with HOP-62 NSCLC; 106% with NCI-H460 lung; 96.6% in the assay on HOP-92 NSCLC. Further, the growth in the assay on NCI-H522 lung was 98.6%; with A549/ATCC NSCLC, 106%; in the assay with 786-0 renal, 99.5%; in the assay on COLO 205 colon it was 115%; with DU-145 prostate, 108%; in the assay with K-562 leukemia it was 96.8%. Moreover, the growth in the assay on MALME-3M melanoma was 110%; in the assay with MDA-MB-231 breast, 106%; in the assay on SF-268 CNS it was 102%; with SF-295 CNS it was 104%; with SF-539 CNS, 97.2%; with UACC-257 melanoma, 105%. Moreover, the growth in the assay with M14 melanoma is 110%.

On to `CC(=O)Nc1ccc(C)c(Nc2cc(-c3ccc(-n4cccn4)cc3)[nH]n2)c1`, for which the growth in the assay with NCI-H23 lung is 67%; with NCI-H226 lung, 57.9%; in the assay on NCI-H322M lung, 83.8%; with HOP-62 NSCLC it was 51.7%; in the assay with NCI-H460 lung, 27.6%; with HOP-92 NSCLC it was 113%. Moreover, the growth in the assay on NCI-H522 lung was 14.3%; in the assay on A549/ATCC NSCLC, 60.2%; in the assay with 786-0 renal, 74.9%; with COLO 205 colon, 67.1%; in the assay with DU-145 prostate, 81.5%; in the assay with K-562 leukemia, 19%. For the same molecule, the growth was 73.6% in the assay on MALME-3M melanoma; 82.8% in the assay on MDA-MB-231 breast; 52.8% with RXF 393 renal; 60.6% in the assay on SF-268 CNS; 46.1% in the assay with SF-295 CNS; 41.3% in the assay on SF-539 CNS. Besides, the growth in the assay with UACC-257 melanoma is 64.4%; with M14 melanoma, 19.2%.

On to `Cc1ccc(-c2cc(-c3ccc(N(C)C)cc3)n3c(n2)nc2ccccc23)cc1`, for which the growth is 57.1% in the assay with NCI-H23 lung; 57% in the assay with NCI-H226 lung; 103% in the assay with NCI-H322M lung; 83.1% with HOP-62 NSCLC; 61.7% in the assay on NCI-H460 lung; 21.7% with HOP-92 NSCLC. The growth was 25.4% in the assay with NCI-H522 lung; 56.5% in the assay with A549/ATCC NSCLC; 80.8% in the assay with 786-0 renal; 92.5% with COLO 205 colon; 87.2% in the assay on DU-145 prostate; 29.2% in the assay with K-562 leukemia. Besides, the growth with MALME-3M melanoma is 96.1%; in the assay with MDA-MB-231 breast, 66%; in the assay on SF-268 CNS, 88.7%; in the assay with SF-295 CNS, 55%; with SF-539 CNS, 89.8%; with UACC-257 melanoma, 65.8%. Moreover, the growth in the assay with M14 melanoma was 77.2%.

With `COc1ccc(C2CC(c3ccc(Nc4nc(NCCO)nc(Nc5ccc(Cl)cc5)n4)cc3)=Nc3c(N)nc(N)nc3N2)cc1` (configuration not stated), the growth was 57.8% with NCI-H23 lung; 88.7% with NCI-H226 lung; 93.2% in the assay on NCI-H322M lung; 37.4% in the assay on HOP-62 NSCLC; 63% in the assay with NCI-H460 lung; 74.6% in the assay with HOP-92 NSCLC. Further, the growth is 56.1% in the assay on NCI-H522 lung; 95.1% with A549/ATCC NSCLC; 71% with 786-0 renal; 92.1% in the assay with COLO 205 colon; 73.1% in the assay with DU-145 prostate; -10.1% (active) in the assay with K-562 leukemia. Besides, the growth in the assay on MALME-3M melanoma was 113%; with MDA-MB-231 breast, 77.3%; with SF-268 CNS it was 81.6%; in the assay on SF-295 CNS it was 82%; in the assay on SF-539 CNS it was 84.4%; in the assay with UACC-257 melanoma, 113%. In the assay on M14 melanoma, the growth was 94.7%.

Regarding `Cn1c2ccc(Br)cc2c2c3c(c4c5cc(F)ccc5oc4c21)C(=O)N(O)C3=O`, the growth was 77.2% in the assay with NCI-H23 lung; 90.8% with NCI-H226 lung; 103% in the assay with NCI-H322M lung; 47.1% with HOP-62 NSCLC; 45.9% in the assay on NCI-H460 lung; 82.5% with HOP-92 NSCLC. Moreover, the growth was 72.1% in the assay on NCI-H522 lung; 98.4% in the assay on A549/ATCC NSCLC; 97.6% in the assay with 786-0 renal; 93.7% in the assay with COLO 205 colon; 88.1% with DU-145 prostate; 82.8% with K-562 leukemia. The growth with MALME-3M melanoma is -95.9% (active); with MDA-MB-231 breast, 85.3%; in the assay on SF-268 CNS it was 70.7%; with SF-295 CNS it was 89.9%; with SF-539 CNS it was 83.5%; in the assay on UACC-257 melanoma it was 104%. The growth with M14 melanoma was 89.4%.

Turning to `COC(=O)[C@@]1(C)CC[C@]2(C)CC[C@]3(C)C(=CC(=O)[C@@H]4[C@@]5(C)Cc6c(n(CC#CCN7CCN(C)CC7)c7ccccc67)C(C)(C)[C@@H]5CC[C@]43C)[C@@H]2C1`, the growth in the assay with NCI-H23 lung was 84.7%; in the assay with NCI-H226 lung it was 98.5%; in the assay on NCI-H322M lung, 91.5%; in the assay on HOP-62 NSCLC, 113%; in the assay on NCI-H460 lung, 22.4%; in the assay with HOP-92 NSCLC, 83%. Further, the growth in the assay with NCI-H522 lung was 100%; in the assay on A549/ATCC NSCLC, 69.4%; with 786-0 renal it was 67.8%; with COLO 205 colon, 94.2%; in the assay on DU-145 prostate, 54.5%; in the assay on K-562 leukemia it was -5.29% (active). The growth in the assay on MALME-3M melanoma was 115%; in the assay with MDA-MB-231 breast it was 67.2%; in the assay on SF-268 CNS, 86.6%; in the assay on SF-295 CNS, 85.9%; in the assay with SF-539 CNS, 91.5%; with UACC-257 melanoma, 106%. In the assay with M14 melanoma, the growth was 90.6%.
